# Data taken from PubChem BioAssay AID1508637 (National Center for Advancing Translational Sciences (NCATS), 2021).
# Records with an inconclusive call do not appear. Calls of active or inactive are those of the source. Calls follow the shape of the dose curve; as a rule, active = well fitted inhibition curve with a large enough effect; inconclusive = small, poorly fitted or top-dose-only effect; inactive = flat fitted curve, though single readings scatter. Residues, ends and D or L forms follow the SMILES beside them. *: point of attachment. Cbz = O=C(OCc1ccccc1)*
# Assay: qHTS for characterization and localization of zebrafish homologs of the human ABCB1 multidrug transporter: empty vector transfected cells
# Conditions: empty vector transfected control cells, CellTiter-Glo luminescence viability, 72 h; series mostly up to 46.1 µM
# Summary of the method: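 Empty-vector, P-gp-overexpressing MDR-19 and zebrafish abcb4- or abcb5-transfected cells were exposed to ~90 P-gp substrates at varying concentrations for 72 h at 37C. Viability was read by CellTiter-Glo luminescence; cytotoxic meant inhibitory curve class, >50% maximal response and AC50 < 10 uM.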
row,SMILES,Potency
1,C#Cc1cccc(Nc2ncnc3cc(OC)c(OCCCCCCC(=O)NO)cc23)c1,2960 nM (active)
2,CC[n+]1c(-c2ccccc2)c2cc(N)ccc2c2ccc(N)cc21,332 nM (active)
3,CC(C)C[C@H](NC(=O)[C@H](CCc1ccccc1)NC(=O)CN1CCOCC1)C(=O)N[C@@H](Cc1ccccc1)C(=O)N[C@@H](CC(C)C)C(=O)[C@@]1(C)CO1,46.9 nM (active)
4,CC(=O)C1(O)Cc2c(O)c3c(c(O)c2C(OC2CC(N)C(O)C(C)O2)C1)C(=O)c1c(O)cccc1C3=O (configuration not stated),41.8 nM (active)
5,CN(C)C1CCN(C(=O)c2ccc(NC(=O)Nc3ccc(-c4nc(N5CCOCC5)nc(N5CCOCC5)n4)cc3)cc2)CC1,469 nM (active)
6,CCn1nnc2c(N3CCOCC3)nc(-c3ccc(NC(=O)Nc4ccc(C(=O)N5CCN(C)CC5)cc4)cc3)nc21,332 nM (active)
7,COc1cc(C(=O)NC2CCN(C)CC2)ccc1Nc1ncc2c(n1)N(C1CCCC1)CC(F)(F)C(=O)N2C,41.8 nM (active)
8,Cc1[nH]c2ccccc2c1CCNCc1ccc(/C=C/C(=O)NO)cc1,235 nM (active)
9,CCCCc1nc2cc(C=CC(=O)NO)ccc2n1CCN(CC)CC,3320 nM (active)
10,CC(C)C[C@@H](C=O)NC(=O)[C@H](CC(C)C)NC(=O)[C@H](CC(C)C)NC(=O)OCc1ccccc1 (Cbz-Leu-Leu-Leu-aldehyde),1320 nM (active)
11,CC[C@@]1([C@@H]2O[C@@H]([C@H]3O[C@@](O)(CO)[C@H](C)C[C@@H]3C)C[C@@H]2C)CC[C@H]([C@]2(C)CC[C@]3(C[C@H](O)[C@@H](C)[C@@H]([C@@H](C)[C@@H](OC)[C@H](C)C(=O)O)O3)O2)O1,148 nM (active)
12,C=CCNC1=C2CC(C)CC(OC)C(O)C(C)/C=C(\C)C(OC(N)=O)C(OC)/C=C/C=C(\C)C(=O)NC(=CC1=O)C2=O (configuration not stated),1480 nM (active)
13,CCC1=CC2CN(C1)Cc1c([nH]c3ccccc13)[C@@](C(=O)OC)(c1cc3c(cc1OC)N(C)[C@H]1[C@@](O)(C(=O)OC)[C@H](OC(C)=O)[C@]4(CC)C=CCN5CC[C@]31[C@@H]54)C2 (some centres not stated),105 nM (active)
14,CCn1c(-c2nonc2N)nc2c(C#CC(C)(C)O)ncc(OC[C@H]3CCCNC3)c21,1180 nM (active)
15,COc1cc2c(NC3CCN(C(C)C)CC3)nc(N3CCCN(C)CC3)nc2cc1OCCCN1CCCC1,16600 nM (active)
16,C[C@@H]1O[C@@H](O[C@H]2[C@H](O)[C@@H](O)[C@H](O[C@H]3[C@H](O[C@H]4CC[C@@]5(C)C(=CC[C@@H]6C5CC[C@]5(C)[C@@H]7[C@H](C[C@@H]65)O[C@]5(CC[C@@](C)(CO[C@@H]6O[C@H](CO)[C@@H](O)[C@H](O)[C@H]6O)O5)[C@H]7C)C4)O[C@H](CO)[C@@H](O)[C@@H]3O)O[C@@H]2CO)[C@H](O)[C@H](O)[C@H]1O (some centres not stated),353 nM (active)
17,Cc1cc(Nc2cc(NC(=O)c3c(Cl)cccc3Cl)ccn2)nc(N)n1,4180 nM (active)
